Screening results as filed in PubChem.
CF NFkB block: blocks PAF-induced NF-kB reporter in cystic fibrosis cells. KKLEB NF-kB-GFP reporter, GFP fluorescence overnight. inhibition, % at 5 µM. 0.86% of 360,000 active. AID 588850;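 active = at least 50% inhibition at 5 µM, scaled per plate between neutral and stimulator controls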;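 also: PAF is a Pseudomonas aeruginosa culture filtrate used as stimulus; plate controls were PAF-stimulated DMSO wells for no effect and unstimulated DMSO wells for full effect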
KKLEB tox: reduces viability of KKLEB cystic fibrosis airway cells; KKLEB CF airway cells viability, ATPlite luminescence, overnight; active compounds read low; cells stimulated with P. aeruginosa culture filtrate; activity change (cytotoxicity), % at 5 µM; 0.36% of 360,000 active; AID 602141;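 active = corrected activity change at or below -50% at 5 µM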
ABHD5 PLIN5 PPI: ABHD5-PLIN5 protein interaction inhibition; Q00G26+Q8WTS1; Split G. princeps luciferase complementation, luminescence, 4 h; inhibition, % at 4 µM; 0.78% of 360,000 active; AID 602281;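 active = inhibition above the mean inhibition across every tested compound plus 3 SD, cut at about 22% in these data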;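 also: 0% = DMSO only wells and the 100% control is not disclosed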
Target sequence (Q00G26 whole entry, looked up): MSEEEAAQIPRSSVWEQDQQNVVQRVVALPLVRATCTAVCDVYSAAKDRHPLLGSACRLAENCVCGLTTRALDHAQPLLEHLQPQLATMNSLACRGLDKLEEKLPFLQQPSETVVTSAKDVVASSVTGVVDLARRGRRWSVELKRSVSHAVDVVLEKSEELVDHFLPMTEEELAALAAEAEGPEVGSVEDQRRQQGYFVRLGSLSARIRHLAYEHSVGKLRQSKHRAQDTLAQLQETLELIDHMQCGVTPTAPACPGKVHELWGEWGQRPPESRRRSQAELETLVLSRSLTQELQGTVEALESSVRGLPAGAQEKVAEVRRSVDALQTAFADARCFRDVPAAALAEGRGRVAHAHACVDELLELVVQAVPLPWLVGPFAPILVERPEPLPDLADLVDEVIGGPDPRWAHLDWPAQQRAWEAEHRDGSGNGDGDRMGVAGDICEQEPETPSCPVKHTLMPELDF
Target sequence (Q8WTS1 whole entry, looked up): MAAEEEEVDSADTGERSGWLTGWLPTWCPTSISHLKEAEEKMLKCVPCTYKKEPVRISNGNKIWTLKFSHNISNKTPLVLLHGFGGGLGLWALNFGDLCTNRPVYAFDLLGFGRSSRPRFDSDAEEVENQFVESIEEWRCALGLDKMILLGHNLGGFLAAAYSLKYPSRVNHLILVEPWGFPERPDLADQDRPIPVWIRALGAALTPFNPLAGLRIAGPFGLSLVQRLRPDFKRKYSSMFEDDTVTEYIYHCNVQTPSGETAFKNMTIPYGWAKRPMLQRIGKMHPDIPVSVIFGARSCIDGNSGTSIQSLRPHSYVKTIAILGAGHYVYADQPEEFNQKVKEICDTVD
Peg3 prom inh: Peg3 promoter activity inhibition; HeLa PEG-Prom luciferase reporter, luminescence, overnight; inhibition, % at 20 µM; 1.7% of 360,000 active;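 active = inhibition of at least 50% at 20 µM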
HIF-2a block: HIF-2a inhibition | 786-0 RCC cells HIF-2a reporter, luciferase luminescence, overnight | inhibition, % at 18.8 µM | 0.72% of 360,000 active | AID 624352;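 active = inhibition of the luminescence signal of 40% or more relative to plate controls, in a single-dose primary screen at 18.75 µM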
Mdm2-MdmX inh: human Mdm2/MdmX binding inhibition. O15151+Q00987. SaOS-2 split-luciferase Mdm2/MdmX complementation, luminescence. inhibition, % at 8 µM. 3% of 330,000 active. AID 485346;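 active = inhibition of at least 50% at 8 µM in the primary screen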
Mdm2-MdmX conf: confirmation of human Mdm2/MdmX interaction inhibitors | 55% of 10,000 active | shares compounds with Mdm2-MdmX inh | Mdm2-MdmX binding, luminescent assay | AID 489028 | inhibition, % at 8 µM; in the data active = inhibition above about 40%
Full FLuc ctr: inhibits full-length luciferase, flagging false Mdm2/MdmX hits; SaOS-2 full-length luciferase counterscreen, luminescence; shares compounds with Mdm2-MdmX inh; inhibition, % at 8 µM; 77% of 6,200 active; AID 504607;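 active = mean inhibition at 8 µM reaching about 37%, which flags the compound as non-specific, limit read from the data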;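 also: p53-null SaOS-2 cells with luciferase driven by a doxycycline-inducible promoter; compound on cells about two nights before reading with doxycycline added after day one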
An asterisk follows results filed as active; . = no result given. Shown are actives, neighbours in structure and some others; about 4.6% of the full set was active somewhere.

SMILES	CF NFkB block	KKLEB tox	ABHD5 PLIN5 PPI	Peg3 prom inh	HIF-2a block	Mdm2-MdmX inh	Mdm2-MdmX conf	Full FLuc ctr
CC1(C(=O)Nc2cnc3ccccc3c2)CCN1C(=O)CCc1ccccc1 (configuration not stated)	20	-9	3	0	-11	.	.	.
Cc1cc(NC(=O)Nc2ccc(Cl)c(Cl)c2)no1	22	10	-6	-98	-123	0	.	.
COc1cc(/C=N/NC(=O)c2cc(-c3cccc(OC(C)C)c3)nc3ccccc23)ccc1O	-17	-16	-2	-89	-92	88*	59*	57*
Cc1ccc(NC(=O)CSc2nc3ccccc3c3nc4ccccc4n23)cc1	16	-19	9	28	15	81*	58*	70*
CCOC(=O)CCc1c(C)nc2ncnn2c1C	-5	9	-1	0	6	-12	.	.
Cc1cccc(C(=O)Nc2ccccc2SCC2CSc3nc4ccccc4c(=O)n32)c1 (configuration not stated)	-1	-8	2	11	-7	63*	44*	107*
O=C(c1ccc(Cl)cc1)c1cc([N+](=O)[O-])ccc1N1CCOCC1	36	-10	0	16	35	65*	52*	81*
CCC(=O)NC(c1ccco1)c1cc(Cl)c2cccnc2c1O (configuration not stated)	31	-3	0	42	1	38	.	.
COc1cccc(C(NC(C)=O)c2nc(-c3cccc(C(=O)O)c3)cs2)c1 (configuration not stated)	-9	-14	-7	-230	-47	.	.	.
Cc1ccccc1-c1nc(CN2CCC(C(=O)NCCCN3CCCC(C)C3)CC2)c(C)o1 (configuration not stated)	8	-4	0	23	5	96*	70*	43*
COc1ccc(CCNS(=O)(=O)c2ccc(N3CCCC3=O)cc2)cc1	3	-12	-3	12	13	13	.	.
COc1ccc(Sc2nnc(Cc3ccccc3)c3ccccc23)cc1	20	-9	4	36	-13	72*	48*	88*
CNC(=S)N/N=C/c1c2ccccc2c(Cl)c2ccccc12	-71	-5	-6	-39	-46	19	.	.
C=CCOC(=O)C1=C(C)NC(SCC(=O)Nc2ccc(C)c(Cl)c2)=C(C#N)C1c1ccco1 (configuration not stated)	19	-7	-3	27	4	63*	51*	46*
Oc1ccc(-c2nc3c4c(ncn3n2)-c2ccccc2CC42CCCC2)cc1	-22	2	0	111*	20	78*	6	.
Cc1ccc2nc3c(c(Nc4ccc5c(c4)OCCO5)c2c1)CCC3	-12	-14	7	42	27	56*	15	.
Cc1ccc(NC(=O)CCn2c(=O)c3cccn3c3ccccc32)cc1C	-77	20	-8	20	-9	28	.	.
O=C(COC(=O)c1cc([N+](=O)[O-])ccc1N1CCOCC1)Nc1ccc(Cl)cn1	22	-15	5	53*	13	76*	58*	68*
Cc1ccccc1NC(=O)c1ccc(CN2CCC(Cc3ccccc3)CC2)cc1	14	-7	2	24	3	58*	35	82*
O=C1CC(c2ccc3c(c2)OCO3)Sc2nc3ccccc3n21 (configuration not stated)	9	-27	5	-23	-36	54*	67*	169*
Cc1oc(-c2ccccc2Cl)nc1Cn1cccc1C1=NC(c2ccccc2)CO1 (configuration not stated)	10	3	3	16	-21	55*	57*	90*
O=C(O)CCCCCN1C(=O)/C(=C\c2cn(-c3ccccc3)nc2-c2cccs2)SC1=S	59*	-31	-3	15	5	51*	29	.
COc1ccc(C(=O)Nc2sc3c(c2C(=O)O)CC(C)(C)OC3)cc1	-13	8	2	-9	-22	3	.	.
O=C(O)C1CCCC[C@H]1C(=O)Nc1ncc([N+](=O)[O-])s1 (some centres not stated)	14	-13	0	-7	10	1	.	.
CC1CCCN(c2ccc([N+](=O)[O-])cc2C(=O)c2ccccc2)C1 (configuration not stated)	27	-19	4	15	23	65*	55*	99*
SMILES	CF NFkB block	KKLEB tox	ABHD5 PLIN5 PPI	Peg3 prom inh	HIF-2a block	Mdm2-MdmX inh	Mdm2-MdmX conf	Full FLuc ctr
CC(=O)c1ccc(NC(=O)CSc2nc(N3CCOCC3)nc(N3CCOCC3)n2)cc1	-30	13	7	-121	-129	-23	.	.
Cc1[nH]c2ccccc2c1/C=N/Nc1nc2ccccc2[nH]1	-83	17	14	-123	-206	62*	-7	.
CCN(Cc1ccccc1)C(=O)CCS(=O)(=O)c1ccc2c(c1)n(C)c(=O)c(=O)n2C	0	4	-2	1	6	12	.	.
CCOc1ccccc1OCCC(=O)OCC(=O)Nc1c(C)nn(-c2ccccc2)c1C	-14	5	1	9	6	2	.	.
CCSc1ncc(Cl)c(C(=O)Nc2sc3c(c2C(=O)NCc2cccnc2)CCCC3)n1	44	-54*	2	7	-5	60*	9	.
CCn1c(=O)cc(SCC(=O)NCc2ccc(C)o2)c2ccccc21	15	-17	4	7	9	60*	37	.
CC(C)NC1CCC(Nc2ccnc3cc(Cl)ccc23)CC1 (configuration not stated)	-9	2	6	12	-30	.	.	.
COc1ccc(S(=O)(=O)N2CCCCC2)cc1NC(=O)Cn1cnc2c1c(=O)n(C)c(=O)n2C	3	-11	2	4	5	16	.	.
O=C(Nc1ccc(Br)cn1)c1cccc2ccccc12	-14	14	-4	-57	-179	56*	50*	81*
COc1ccccc1CNc1nc(NCCN2CCNC2=O)c2sccc2n1	7	-16	5	10	8	.	.	.
CCOc1ccc(CNC(=O)C(=O)c2cn(CC(=O)N3CCOCC3)c3ccccc23)cc1OC	-22	10	-1	-18	-20	21	.	.
CCC(=O)NC(c1ccco1)c1cc(Cl)c2cccnc2c1OC (configuration not stated)	11	-12	3	9	10	24	.	.
C[C@H]1COC(=O)[C@@H](Cc2ccc(F)cc2)C/C=C\C[C@@H](CC(=O)N[C@@H](CO)Cc2ccccc2)C(=O)N1	22	12	-3	-1	3	12	.	.
c1ccc2c(c1)OCC(c1csc3ncnc(N4CCCCC4)c13)O2 (configuration not stated)	46	-13	2	16	35	65*	18	.
